Positions count from the first letter of the chain named.

Common to all, as to assay: protein-binding microarray (PBM); PBM: ~300 nM protein, 6 mM HEPES pH 7.8, 80 mM KCl, 0.5 mM EDTA, 0.5 mM EGTA, 6% glycerol, 35 ng/ul poly-dIdC, 1% milk, 1 h, room temperature; Ap Aiptasia and Nv Nematostella (sea anemones) / Co Capsaspora / Aq Amphimedon (sponge) / Dm Drosophila / Hu human; RHD is the Rel homology domain; high values mean tight binding
Conditions in all cases: dsDNA, one strand shown

For one test, the target named is T1, GST-Ap-NF-kB RHD (Exaiptasia pallida (Aiptasia), UniProt A0A913YAJ5 2-422).
T1 sequence: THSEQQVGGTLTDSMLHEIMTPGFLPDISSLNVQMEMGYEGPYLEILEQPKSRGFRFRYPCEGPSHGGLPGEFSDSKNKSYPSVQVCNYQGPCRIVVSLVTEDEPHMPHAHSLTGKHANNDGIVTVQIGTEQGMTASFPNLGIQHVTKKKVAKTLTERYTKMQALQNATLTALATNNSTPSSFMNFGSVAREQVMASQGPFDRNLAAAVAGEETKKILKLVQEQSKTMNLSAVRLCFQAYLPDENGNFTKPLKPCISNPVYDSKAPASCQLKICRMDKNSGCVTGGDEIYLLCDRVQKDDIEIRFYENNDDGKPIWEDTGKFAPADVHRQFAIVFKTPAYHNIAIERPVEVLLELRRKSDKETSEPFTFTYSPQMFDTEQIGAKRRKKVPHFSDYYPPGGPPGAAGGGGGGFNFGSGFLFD

The target in test [1] is T2, GST-Nv-NF-kB (Cys allele) (Nematostella vectensis, UniProt E5G601 2-411).
T2 sequence: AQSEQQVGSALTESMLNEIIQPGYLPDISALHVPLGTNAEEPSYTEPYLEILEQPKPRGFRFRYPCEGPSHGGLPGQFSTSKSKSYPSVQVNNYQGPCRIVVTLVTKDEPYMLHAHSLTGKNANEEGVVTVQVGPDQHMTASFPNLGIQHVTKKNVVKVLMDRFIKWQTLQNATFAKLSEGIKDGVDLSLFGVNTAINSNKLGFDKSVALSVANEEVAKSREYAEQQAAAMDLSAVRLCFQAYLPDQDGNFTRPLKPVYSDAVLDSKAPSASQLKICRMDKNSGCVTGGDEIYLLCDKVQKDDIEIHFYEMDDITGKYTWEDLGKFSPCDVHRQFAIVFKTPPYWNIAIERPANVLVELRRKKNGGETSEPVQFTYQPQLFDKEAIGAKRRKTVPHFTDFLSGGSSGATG

Test [2] deals with T3, GST-Nv-NF-kB (Ser allele) (Nematostella vectensis, UniProt A7UNT2 2-411).
T3 sequence: T2 sequence with Q21R, C66S, S207N, E215Q, V217A, E225K, A268E, D399E

A further test concerns the target T4, GST-Co-NF-kB (Capsaspora owczarzaki, UniProt F1ARL5 200-546).
T4 sequence: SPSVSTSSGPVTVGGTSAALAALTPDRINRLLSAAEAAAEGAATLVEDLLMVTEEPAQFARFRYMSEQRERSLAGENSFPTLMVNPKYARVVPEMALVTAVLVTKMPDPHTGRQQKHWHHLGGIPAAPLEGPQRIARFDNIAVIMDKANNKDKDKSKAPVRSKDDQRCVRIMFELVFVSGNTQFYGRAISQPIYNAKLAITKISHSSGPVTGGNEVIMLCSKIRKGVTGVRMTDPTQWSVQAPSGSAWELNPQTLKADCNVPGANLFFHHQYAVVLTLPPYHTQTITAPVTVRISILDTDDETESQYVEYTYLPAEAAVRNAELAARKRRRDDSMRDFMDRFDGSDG

The target of the next test is T5, GST-Dm-Relish (Drosophila melanogaster, UniProt Q94527 99-473).
T5 sequence: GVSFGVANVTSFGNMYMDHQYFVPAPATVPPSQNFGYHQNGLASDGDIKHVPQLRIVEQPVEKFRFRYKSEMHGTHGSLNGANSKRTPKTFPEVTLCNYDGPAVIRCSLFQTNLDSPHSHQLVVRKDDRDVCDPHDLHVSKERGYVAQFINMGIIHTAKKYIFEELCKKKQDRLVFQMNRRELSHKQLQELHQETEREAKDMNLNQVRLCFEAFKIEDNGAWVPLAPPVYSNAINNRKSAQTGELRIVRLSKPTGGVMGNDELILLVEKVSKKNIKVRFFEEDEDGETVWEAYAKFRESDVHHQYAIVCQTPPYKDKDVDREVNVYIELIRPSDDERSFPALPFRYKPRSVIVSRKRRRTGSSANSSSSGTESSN

The next test has as its target T6, GST-Aq-NF-kB (Amphimedon queenslandica, UniProt A9Y5G7 2-389).
T6 sequence: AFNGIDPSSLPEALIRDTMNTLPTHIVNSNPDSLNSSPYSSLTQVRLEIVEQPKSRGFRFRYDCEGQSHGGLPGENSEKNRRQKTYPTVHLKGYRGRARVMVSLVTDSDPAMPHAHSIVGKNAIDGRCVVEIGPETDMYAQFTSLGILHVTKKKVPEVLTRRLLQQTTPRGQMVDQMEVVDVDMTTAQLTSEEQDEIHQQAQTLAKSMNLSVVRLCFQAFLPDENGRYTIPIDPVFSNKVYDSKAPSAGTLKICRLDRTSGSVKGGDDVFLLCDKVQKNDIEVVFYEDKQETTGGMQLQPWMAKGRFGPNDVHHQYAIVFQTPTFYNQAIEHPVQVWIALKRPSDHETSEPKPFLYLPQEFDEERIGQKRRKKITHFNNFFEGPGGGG

In the case of “CCGATTAACATCACGGGGGGAAATGATGTTAATCGGGTCTTGATTCGCTTGACGCTGCTG”, the binding signal with GST-Ap-NF-kB RHD came to 6.31 z-score; in test [1] it was 6.61 z-score; in test [2], 7.51 z-score; with GST-Co-NF-kB it was 11.2 z-score; in the test with GST-Dm-Relish, 4.78 z-score; with GST-Aq-NF-kB, 5.52 z-score.

In the case of “CCGATTAACATCAGGGGTAGGTTTGATGTTAATCGGGTCTTGATTCGCTTGACGCTGCTG”, the binding signal is 2.16 z-score with GST-Ap-NF-kB RHD, 1.65 z-score in test [1], 3.22 z-score with GST-Co-NF-kB and 2.1 z-score in the test with GST-Aq-NF-kB.

For the sequence “CCGATTAACATCATGGGGACGACTGATGTTAATCGGGTCTTGATTCGCTTGACGCTGCTG”, the binding signal with GST-Ap-NF-kB RHD came to 3.56 z-score; in test [1], 3.19 z-score; in the test with GST-Co-NF-kB, 2.39 z-score; in the test with GST-Aq-NF-kB, 2.64 z-score.

Turning to “CCGATTAACATCACGGTAATCCCTGATGTTAATCGGGTCTTGATTCGCTTGACGCTGCTG”, the binding signal with GST-Ap-NF-kB RHD worked out at 4.31 z-score; in test [1] it was 1.91 z-score; in test [2], 1.84 z-score; with GST-Dm-Relish, 5.6 z-score; in the test with GST-Aq-NF-kB, 4.77 z-score.

Take “CCGATTAACATCACATGGGAAACTGATGTTAATCGGGTCTTGATTCGCTTGACGCTGCTG”: the binding signal with GST-Ap-NF-kB RHD is 1.24 z-score; in test [1], 2.14 z-score; with GST-Co-NF-kB, 2.48 z-score; with GST-Aq-NF-kB it was 1.58 z-score.

Turning to “CCGATTAACATCAATAAAGTCCCTGATGTTAATCGGGTCTTGATTCGCTTGACGCTGCTG”, the binding signal with GST-Ap-NF-kB RHD came out at 5.45 z-score; in test [1], 7.06 z-score; in test [2] it was 7.32 z-score; with GST-Dm-Relish it was 6.49 z-score; in the test with GST-Aq-NF-kB it was 5.67 z-score.

With “CCGATTAACATCACGGGGGGGAATGATGTTAATCGGGTCTTGATTCGCTTGACGCTGCTG”, the binding signal in the test with GST-Ap-NF-kB RHD came to 6.98 z-score; in test [1], 5.54 z-score; in test [2] it was 6.1 z-score; with GST-Co-NF-kB, 9.46 z-score; with GST-Dm-Relish, 5.39 z-score; with GST-Aq-NF-kB, 5.91 z-score.

On to “CCGATTAACATCAGGGGAAGCACTGATGTTAATCGGGTCTTGATTCGCTTGACGCTGCTG”, for which the binding signal stood at 5.88 z-score with GST-Ap-NF-kB RHD; 6.43 z-score in test [1]; 6.99 z-score in test [2]; 4.4 z-score with GST-Co-NF-kB; 9.95 z-score in the test with GST-Dm-Relish; 6.83 z-score in the test with GST-Aq-NF-kB.

On to “CCGATTAACATCAGGGAAGGACCTGATGTTAATCGGGTCTTGATTCGCTTGACGCTGCTG”, for which the binding signal was 1.78 z-score in the test with GST-Ap-NF-kB RHD; 2.28 z-score in test [1]; 1.09 z-score in test [2]; 4.44 z-score with GST-Dm-Relish; 3.91 z-score in the test with GST-Aq-NF-kB.

For the sequence “CCGATTAACATCAAAGATTTCCCTGATGTTAATCGGGTCTTGATTCGCTTGACGCTGCTG”, the binding signal in the test with GST-Ap-NF-kB RHD came out at 4.23 z-score; in test [1] it was 6.33 z-score; in test [2], 7.19 z-score; in the test with GST-Co-NF-kB, 4.84 z-score; with GST-Dm-Relish it was 2.9 z-score; with GST-Aq-NF-kB it was 5.13 z-score.

In the case of “CCGATTAACATCACCGTTTTCCCTGATGTTAATCGGGTCTTGATTCGCTTGACGCTGCTG”, the binding signal with GST-Ap-NF-kB RHD is 3.62 z-score; in test [1] it was 4.51 z-score; in test [2] it was 6.61 z-score; with GST-Co-NF-kB, 4.03 z-score; with GST-Dm-Relish it was 2.19 z-score; with GST-Aq-NF-kB it was 3.24 z-score.

With “CCGATTAACATCAACGGGAACTCTGATGTTAATCGGGTCTTGATTCGCTTGACGCTGCTG”, the binding signal was found to be 2.34 z-score with GST-Ap-NF-kB RHD; 1.64 z-score in test [1]; 1.08 z-score in test [2]; 1.78 z-score with GST-Co-NF-kB; 1.77 z-score with GST-Dm-Relish; 2.25 z-score with GST-Aq-NF-kB.

On to “CCGATTAACATCAGGTCGGGAAATGATGTTAATCGGGTCTTGATTCGCTTGACGCTGCTG”, for which the binding signal with GST-Ap-NF-kB RHD turned out to be 1.76 z-score; in test [1], 2.6 z-score; in the test with GST-Co-NF-kB, 3.1 z-score; with GST-Aq-NF-kB, 1.83 z-score.
